Among all 1,300 compounds or so, about 150 (12%) were called active. Another 30% or so got no clear call; they are omitted. What follows is part of a selection rich in actives, with near analogues and random picks from the rest. Unmarked numbers belong to inactive results. Calls follow the shape of the dose curve; as a rule, active = well fitted cell-killing curve with a large enough effect; inconclusive = small, poorly fitted or top-dose-only effect, or effect the other way; inactive = flat fitted curve, though single readings scatter.
assay: qHTS of small molecules that selectively kill Giardia lamblia: Hit Validation in HepG2 cytotox; conditions: cell viability; Potency: HepG2 cytotoxicity; series mostly up to 38.3 µM; activity change, negative = cytotoxicity: at the top concentration;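 also: compound exposure lasted overnight at 37 deg C; nearly all actives have a fitted effect of over 55% in size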;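 as to activity change, negative = cytotoxicity: viability measured as cellular ATP by ATPLite luminescence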
Method in brief: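 HepG2 cells seeded and incubated overnight at 37 deg C, then 23 nL compound added by pintool and incubated overnight at 37 deg C. Viability read as ATP luminescence with ATPLite after 15 min at room temperature.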
% is scaled to controls: 0 for no effect and ±100 for the full control effect; potency is read from the fitted curve at half-maximal effect.

Row | Structure (SMILES) | Potency | activity change, negative = cytotoxicity [%]
1 | O=C(Nc1ccc(S(=O)(=O)N2CCCC2)cc1)c1ccc([N+](=O)[O-])o1 | 2.93 µM (active) | 
2 | CCN(CC)CCCNc1nc2ccccc2c2[nH]c3ccc(OC)cc3c12 | 2.61 µM (active) | 
3 | O=C(Nc1ccc2oc(-c3ccccc3F)nc2c1)c1ccc([N+](=O)[O-])o1 |  | 16.3
4 | CN(Cc1ccccc1)C(=O)c1ccc([N+](=O)[O-])o1 |  | 8.4
5 | CC(C)(C)C1C/C(=C/c2ccccn2)C(=O)/C(=C/c2ccccn2)C1 (stereo unspecified) | 0.585 µM (active) | 
6 | O=S(=O)(Nc1cc(Sc2cccc3cccnc23)c(O)c2ccccc12)c1ccc(F)cc1 | 4.65 µM (active) | 
7 | NC(=O)CCn1c(C(=O)c2cccc([N+](=O)[O-])c2)c2ccccc2[n+]1[O-] |  | 7.08
8 | Cc1[nH]n(S(=O)(=O)c2ccccc2)c(=O)c1N=Nc1cccc(Cl)c1 |  | 1.32
9 | CC(C)(C)[C@H](N)C(=O)N[C@H]1CCC2C3CC=C4C[C@@H](O)CC[C@]4(C)C3CC[C@@]21C (stereo partly specified) | 2.33 µM (active) | 
10 | CCOC(=O)C1=C(C)N=c2s/c(=C/c3cccc([N+](=O)[O-])c3O)c(=O)n2C1c1cc(OC)c(OC)c(OC)c1 (stereo unspecified) |  | 1.65
11 | CNN/C(N=Cc1ccc([N+](=O)[O-])s1)=N\S(=O)(=O)c1cc(C)c(Cl)cc1SCc1ccccc1 |  | -14.4
12 | O=C(COc1cccnc1[N+](=O)[O-])c1c[nH]c2ccccc12 |  | 3.05
13 | O=[N+]([O-])c1ccc(Oc2cccc(Br)c2)c2ccncc12 |  | 9.74
14 | CN(C)c1ccc(N=Nc2ccccc2C(=O)O)cc1 |  | 2.67
15 | O=C(Nc1cccc(S(=O)(=O)N2CCCCC2)c1)c1ccc([N+](=O)[O-])o1 | 11.7 µM (active) | 
16 | O=[N+]([O-])c1ccc(/C=N/n2c(CO)nc3ccccc32)s1 |  | -18.8
17 | Cc1cnc([N+](=O)[O-])n1CCOC(=O)c1cccc(F)c1 |  | 15.1
18 | COc1ccc(-n2nc([N+](=O)[O-])c(=NCCC3=CCCCC3)n2O)cc1 |  | 1.4
19 | CCCCC12CN3CC(C)(CN(C1)C3c1ccc([N+](=O)[O-])o1)C2=O (stereo unspecified) |  | -4.07
20 | CCOC(=O)Cn1c(=NC(=O)c2ccc([N+](=O)[O-])s2)sc2ccccc21 |  | -12.7
21 | COc1ccc(Cn2cnc([N+](=O)[O-])c2)cc1[N+](=O)[O-] | inactive | 
22 | O=C1NCCN1c1ncc([N+](=O)[O-])s1 |  | 13
23 | O=[N+]([O-])c1ccc(NCc2ccccc2N2CCC(CO)CC2)nc1 |  | 0.405
24 | CN1C(=O)/C(=C/c2cccc(Cl)c2)Sc2ccc(C(=O)N3CCCC3)cc21 |  | -2.18
25 | CCOC(=O)N1CCN(C(=O)c2ccc(Cl)c(NC(=O)c3cccs3)c2)CC1 |  | 17.8
26 | CCC(C(=O)OC)n1c(-c2ccccc2)nc2ccccc2c1=O (stereo unspecified) |  | 6.81

Row | Structure (SMILES) | Potency | activity change, negative = cytotoxicity [%]
27 | Cc1c(NC(=O)c2cc(-c3ccc(Cl)c(Cl)c3)on2)c(=O)n(-c2ccccc2)n1C |  | 4.57
28 | Cc1ccc(-c2nnc(NC(=O)c3ccc([N+](=O)[O-])o3)o2)c(C)c1 |  | -10.4
29 | O=C(CSc1nnc(NC(=O)c2c(F)cccc2F)s1)Nc1ccc(F)cc1 |  | 5.56
30 | O=[N+]([O-])c1cn(-c2nc(-c3ccco3)cc(C(F)(F)F)n2)cn1 |  | 2.48
31 | Cc1onc(-c2ccccc2)c1C(=O)N(Cc1ccccc1)C(C)C |  | 0.585
32 | COc1ccccc1C1OC2=C(Nc3ccc([N+](=O)[O-])cc3N2)C1=O (stereo unspecified) |  | 5.53
33 | Cc1cc(C2=NNC(=NC3CC3)SC2)c(C)n1-c1ccccc1F | 0.927 µM (active) | 
34 | COc1ccccc1Nc1cc(C)nc2c(C)ccc([N+](=O)[O-])c12 |  | 4.71
35 | COc1cccc2sc(N3CCN(C(=O)c4ccc([N+](=O)[O-])o4)CC3)nc12 |  | 5.93
36 | O=C(N/N=C/c1ccc([N+](=O)[O-])o1)c1ccc2c(c1)OCO2 | 4.65 µM (active) | 
37 | Cc1cnc([N+](=O)[O-])n1CCOC(=O)NC(=O)c1c(F)cccc1F |  | 5.53
38 | Cc1ccc([C@H]2C(C(=O)O)=CC[C@@H](c3ccc(C)cc3)N2S(=O)(=O)c2ccc(C)cc2)cc1 |  | 5.19
39 | Cc1c[n+]([O-])ccc1[N+](=O)[O-] |  | 1.35
40 | N/C(=N/OC(=O)c1ccc(Cl)cc1)c1ncc([N+](=O)[O-])s1 |  | 13.6
41 | Cc1cc(NC(=O)c2ccc([N+](=O)[O-])o2)ccc1NC(=O)c1ccco1 | 2.93 µM (active) | 
42 | COc1ccccc1CNC(=O)CSc1ccsc1[N+](=O)[O-] |  | 10.1
43 | O=[N+]([O-])c1ccc(/C=N/Nc2nc(N3CCCC3)nc(N3CCCC3)n2)o1 |  | 27.3
44 | Cc1ncc([N+](=O)[O-])n1CCOC(=O)c1cc(Cl)cc(Cl)c1N |  | 19.6
45 | O=C(Nc1ccc(N2CCCC2)c(Cl)c1)c1ccc([N+](=O)[O-])o1 | 7.36 µM (active) | 
46 | CC1(C)CC2CC(C)(CN2S(=O)(=O)c2cccc(C(=O)O)c2)C1 (stereo unspecified) |  | -6.79
47 | CCC(=O)N1CCN(c2ccc(NC(=O)c3ccc([N+](=O)[O-])o3)cc2)CC1 | 11.7 µM (active) | 
48 | O=[N+]([O-])c1ncccc1Oc1nc(-c2cccnc2)nc2ccccc12 |  | 13.1
49 | Nc1nc(F)nc2c1ncn2[C@@H]1O[C@H](CO)[C@@H](O)[C@@H]1O |  | 8.69
50 | CN(C)c1cc(NC(=O)CNC(C)(C)CC(C)(C)C)c2ccccc2n1 |  | -3.21
51 | CCOc1ccc2nc(NC(=O)c3c([N+](=O)[O-])cnn3CC)sc2c1 |  | 2.03

Reference: PubChem BioAssay AID588382 (National Center for Advancing Translational Sciences (NCATS), 2011)
